# In the supplement of paper PMC3545927:
# The other results are listed elsewhere or left out. How many sequences the whole screen found active is unknown.
# Target: furin, P09958
# Test: furin cleavage Z-score vs untreated control; higher = more cleavage, active = 3.5 or more, inactive = 1 or less, 8 variable residues between constant flanks
# Procedure, shortened: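 Purified furin cleaved 8-mer peptides that were fused to a cDNA oligonucleotide and held on magnetic beads by their N-terminus. Each 0.01 ml reaction used a 1:10 enzyme:substrate ratio in 50 mM HEPES pH 7.5 with CaCl2 and NaCl and ran 7.5, 15 or 30 min. Released DNA was adapter-tagged by PCR and sequenced, and read counts gave abundance. The cleavage Z-score came from log counts against furin-free reactions, lowess-adjusted and scaled by median absolute deviation.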
# Sequence of furin, P09958 (P09958 whole entry): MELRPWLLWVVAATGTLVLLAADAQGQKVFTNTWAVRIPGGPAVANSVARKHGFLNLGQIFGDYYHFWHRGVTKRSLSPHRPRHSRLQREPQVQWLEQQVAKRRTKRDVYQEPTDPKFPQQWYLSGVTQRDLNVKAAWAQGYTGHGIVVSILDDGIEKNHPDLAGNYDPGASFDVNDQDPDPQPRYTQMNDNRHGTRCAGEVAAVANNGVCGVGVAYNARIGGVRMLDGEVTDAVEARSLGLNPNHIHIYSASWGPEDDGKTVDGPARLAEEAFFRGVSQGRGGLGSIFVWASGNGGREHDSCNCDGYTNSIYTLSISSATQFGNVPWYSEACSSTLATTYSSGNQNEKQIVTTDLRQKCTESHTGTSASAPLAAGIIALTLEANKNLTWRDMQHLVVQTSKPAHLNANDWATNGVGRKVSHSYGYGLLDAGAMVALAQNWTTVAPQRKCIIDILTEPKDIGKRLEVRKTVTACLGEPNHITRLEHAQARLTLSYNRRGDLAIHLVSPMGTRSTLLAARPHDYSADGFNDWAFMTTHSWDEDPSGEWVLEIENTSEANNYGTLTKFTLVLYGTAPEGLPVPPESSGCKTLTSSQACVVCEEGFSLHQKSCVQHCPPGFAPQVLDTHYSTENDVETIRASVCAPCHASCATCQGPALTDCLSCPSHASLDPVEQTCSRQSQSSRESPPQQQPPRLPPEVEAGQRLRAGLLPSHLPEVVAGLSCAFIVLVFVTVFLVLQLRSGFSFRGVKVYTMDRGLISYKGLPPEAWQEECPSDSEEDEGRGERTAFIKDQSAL
Sequence,furin cleavage Z-score (7.5 min),furin cleavage Z-score (15 min),furin cleavage Z-score (30 min)
CADLARHYKSAGNASASA [FS-982],1.07,-0.538 (inactive),-1.88 (inactive)
CAYKGVWRVDAGNASASA [HC1168],-0.715 (inactive),-0.703 (inactive),0.326 (inactive)
CAHFLSQTKQAGNASASA [HC946],-1.62 (inactive),-0.0771 (inactive),0.398 (inactive)
CASTPCSAHYAGNASASA [HC2569],-0.833 (inactive),0.198 (inactive),0.946 (inactive)
CATTRVRRRSAGNASASA [FS-1100],8.61 (active),10.7 (active),6.67 (active)
CAVFGPLWILAGNASASA [HC608],-0.487 (inactive),-1.14 (inactive),-0.989 (inactive)
CARRPRHLSAAGNASASA [FS-1837],5.27 (active),4.94 (active),5.51 (active)
CARRPRQKEAAGNASASA [FS-2782],0.0199 (inactive),-1.9 (inactive),-0.838 (inactive)
CARRPRRVEAAGNASASA [FS-1921],1.67,1.82,3.69 (active)
CARTPRSSSAAGNASASA [FS-2833],0.99 (inactive),-0.243 (inactive),2.32
CARRPRRVIAAGNASASA [FS-2179],-0.112 (inactive),2.08,3.81 (active)
CARRLRDQEAAGNASASA [FS-1781],0.143 (inactive),-1.21 (inactive),-0.196 (inactive)
CARRPQDVKFAGNASASA [HC169],-0.409 (inactive),-1.01 (inactive),-0.285 (inactive)
CARTPREVEAAGNASASA [FS-2467],1.78,1.61,4.16 (active)
CAALMTGYTGAGNASASA [HC880],-1.03 (inactive),-2.97 (inactive),-0.313 (inactive)
CAEFVVCCSMAGNASASA [HC2127],-1.01 (inactive),0.711 (inactive),-0.748 (inactive)
CASTNCSAHLAGNASASA [HC2521],1.3,-0.319 (inactive),0.484 (inactive)
CAESYSSMPPAGNASASA [HC1352],0.813 (inactive),-0.573 (inactive),-0.906 (inactive)
CAMDVVCCSMAGNASASA [HC2106],-0.103 (inactive),-0.752 (inactive),-0.482 (inactive)
CARDWAHNGLAGNASASA [HC639],0.358 (inactive),-0.707 (inactive),0.626 (inactive)
CARGKRYSYKAGNASASA [FS-2019],0.222 (inactive),0.712 (inactive),1.19

Sequence,furin cleavage Z-score (7.5 min),furin cleavage Z-score (15 min),furin cleavage Z-score (30 min)
CAQRKRGGTAAGNASASA [WN1],-1.04 (inactive),0.079 (inactive),-0.249 (inactive)
CARGKRRREKAGNASASA [FS-2017],-0.00549 (inactive),-0.584 (inactive),-1.52 (inactive)
CARGKRQATAAGNASASA [FS-2016],7.14 (active),9.61 (active),6.1 (active)
CARGKRHATKAGNASASA [FS-2015],7.59 (active),7.53 (active),7.79 (active)
CAGERCDLEDAGNASASA [HC485],0.0125 (inactive),-0.597 (inactive),0.387 (inactive)
CASSYGFQYSAGNASASA [HC1465],1.75,0.0331 (inactive),-0.209 (inactive)
CATTPCSGSMAGNASASA [HC1926],-0.191 (inactive),0.357 (inactive),-1.65 (inactive)
CAARDQLEQAAGNASASA [HC1588],1.26,0.408 (inactive),-0.23 (inactive)
CAVPPRRKKSAGNASASA [FS-736],3.36,2.71,4.45 (active)
CATGSPITYSAGNASASA [HC804],-0.202 (inactive),-0.337 (inactive),-0.568 (inactive)
CAIFSRCARSAGNASASA [FS-1343],0.568 (inactive),0.619 (inactive),1.19
CASFDRKKKSAGNASASA [FS-1485],-0.34 (inactive),-0.366 (inactive),-0.05 (inactive)
CANAHRDKKSAGNASASA [FS-831],-0.25 (inactive),-0.94 (inactive),-2.16 (inactive)
CAMIHRFWKSAGNASASA [FS-1376],0.282 (inactive),-1.21 (inactive),-1.26 (inactive)
CAKGSRRKKSAGNASASA [FS-39],5.36 (active),4.72 (active),4.1 (active)
CAIFSRVKKSAGNASASA [FS-802],3.99 (active),2.87,3.95 (active)
CALKHRVKKSAGNASASA [FS-1358],8.56 (active),10.2 (active),8.6 (active)
CAEIEVPCHRAGNASASA [HC2444],1.1,1.09,0.798 (inactive)
CAVFDITKLLAGNASASA [HC603],0.928 (inactive),-0.333 (inactive),0.0832 (inactive)
CAKAARAKKIAGNASASA [FS-600],-0.438 (inactive),-0.00567 (inactive),-0.411 (inactive)
CAAATAFVGAAGNASASA [HC1073],-1.28 (inactive),-0.663 (inactive),-0.282 (inactive)
